From the supplement of paper PMC6411743
± gives the standard deviation of the averaged measurements. The full data set covers some 5,400 targets. This sample favours those with the largest changes.

Compound: Nc1nc2c(ncn2[C@@H]2O[C@H](COP(=O)(O)OP(=O)(O)OP(=O)(O)O)[C@@H](O)[C@H]2O)c(=O)[nH]1 [guanosine triphosphate]
Assay: NP40-soluble protein abundance relative to vehicle (solubility fold change) (ratio); higher = more soluble protein in presence of GTP
Method in brief: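 Each value is a fold change relative to the detergent-processed vehicle, calculated per replicate from vsn-normalised intensities. Jurkat crude lysate received eight concentrations (0.1 to 10 mM) for 10 min at room temperature and 3 min at 37 °C, then was solubilised in 0.8% NP40 with benzonase (60 min, 4 °C). The ultracentrifuged supernatant was TMT-labelled and run by LC-MS/MS in three independent experiments.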

UniProt O00567, sequence (O00567 whole entry): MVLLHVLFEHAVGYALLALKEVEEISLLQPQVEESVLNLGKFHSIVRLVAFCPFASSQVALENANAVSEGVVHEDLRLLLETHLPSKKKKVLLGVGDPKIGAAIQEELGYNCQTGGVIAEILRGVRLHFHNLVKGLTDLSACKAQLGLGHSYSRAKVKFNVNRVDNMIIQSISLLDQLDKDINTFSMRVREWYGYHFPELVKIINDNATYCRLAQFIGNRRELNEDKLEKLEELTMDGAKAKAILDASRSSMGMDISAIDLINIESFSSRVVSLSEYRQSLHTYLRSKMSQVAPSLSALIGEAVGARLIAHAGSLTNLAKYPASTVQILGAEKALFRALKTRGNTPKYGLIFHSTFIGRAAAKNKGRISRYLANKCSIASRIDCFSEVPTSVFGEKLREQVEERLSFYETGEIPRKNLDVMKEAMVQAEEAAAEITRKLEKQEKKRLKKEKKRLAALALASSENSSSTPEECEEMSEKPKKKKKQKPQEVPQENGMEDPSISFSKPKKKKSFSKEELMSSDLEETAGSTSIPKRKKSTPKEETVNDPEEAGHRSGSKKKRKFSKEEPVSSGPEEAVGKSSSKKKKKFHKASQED
UniProt P00387, sequence (P00387 whole entry): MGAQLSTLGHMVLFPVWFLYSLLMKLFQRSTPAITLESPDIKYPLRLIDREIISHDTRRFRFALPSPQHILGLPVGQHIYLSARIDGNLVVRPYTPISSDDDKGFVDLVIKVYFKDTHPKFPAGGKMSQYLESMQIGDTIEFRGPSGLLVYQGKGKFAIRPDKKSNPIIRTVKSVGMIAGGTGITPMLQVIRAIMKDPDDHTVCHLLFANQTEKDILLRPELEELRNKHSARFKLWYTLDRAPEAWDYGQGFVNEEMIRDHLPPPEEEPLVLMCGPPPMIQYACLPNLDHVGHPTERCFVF
UniProt O75937, sequence (O75937 whole entry): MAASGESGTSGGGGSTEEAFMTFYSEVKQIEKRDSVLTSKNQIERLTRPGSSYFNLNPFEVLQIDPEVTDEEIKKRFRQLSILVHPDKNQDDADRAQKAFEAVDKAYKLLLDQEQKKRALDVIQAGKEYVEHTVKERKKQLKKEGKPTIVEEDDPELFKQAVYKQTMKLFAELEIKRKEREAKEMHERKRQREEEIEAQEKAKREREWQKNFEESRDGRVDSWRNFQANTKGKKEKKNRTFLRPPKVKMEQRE
UniProt P49588, sequence (P49588 whole entry): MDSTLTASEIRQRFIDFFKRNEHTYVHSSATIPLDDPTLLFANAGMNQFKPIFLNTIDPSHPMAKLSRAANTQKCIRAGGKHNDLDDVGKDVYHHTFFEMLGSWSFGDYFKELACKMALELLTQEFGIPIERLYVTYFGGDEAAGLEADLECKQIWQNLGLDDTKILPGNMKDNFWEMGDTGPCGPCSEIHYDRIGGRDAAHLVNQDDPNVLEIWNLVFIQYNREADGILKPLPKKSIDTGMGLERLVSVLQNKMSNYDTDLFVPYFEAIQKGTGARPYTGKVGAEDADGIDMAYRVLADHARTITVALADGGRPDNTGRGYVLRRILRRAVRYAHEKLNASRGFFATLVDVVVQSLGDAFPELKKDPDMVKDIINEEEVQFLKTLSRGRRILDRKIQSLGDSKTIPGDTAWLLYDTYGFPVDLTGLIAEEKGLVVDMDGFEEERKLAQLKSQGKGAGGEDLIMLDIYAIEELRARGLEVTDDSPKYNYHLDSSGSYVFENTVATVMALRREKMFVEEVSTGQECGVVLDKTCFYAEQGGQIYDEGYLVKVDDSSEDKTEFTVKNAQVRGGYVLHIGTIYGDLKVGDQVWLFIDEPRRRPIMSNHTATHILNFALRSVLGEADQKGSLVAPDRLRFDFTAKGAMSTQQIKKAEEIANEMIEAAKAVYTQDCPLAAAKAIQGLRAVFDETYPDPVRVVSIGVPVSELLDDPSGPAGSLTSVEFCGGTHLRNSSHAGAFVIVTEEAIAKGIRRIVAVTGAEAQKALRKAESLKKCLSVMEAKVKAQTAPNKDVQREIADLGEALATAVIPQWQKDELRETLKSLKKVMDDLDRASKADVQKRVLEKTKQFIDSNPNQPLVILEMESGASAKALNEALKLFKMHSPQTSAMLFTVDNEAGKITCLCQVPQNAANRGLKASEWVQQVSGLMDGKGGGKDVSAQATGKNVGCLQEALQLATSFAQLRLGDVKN
UniProt P12931, sequence (P12931 whole entry, looked up): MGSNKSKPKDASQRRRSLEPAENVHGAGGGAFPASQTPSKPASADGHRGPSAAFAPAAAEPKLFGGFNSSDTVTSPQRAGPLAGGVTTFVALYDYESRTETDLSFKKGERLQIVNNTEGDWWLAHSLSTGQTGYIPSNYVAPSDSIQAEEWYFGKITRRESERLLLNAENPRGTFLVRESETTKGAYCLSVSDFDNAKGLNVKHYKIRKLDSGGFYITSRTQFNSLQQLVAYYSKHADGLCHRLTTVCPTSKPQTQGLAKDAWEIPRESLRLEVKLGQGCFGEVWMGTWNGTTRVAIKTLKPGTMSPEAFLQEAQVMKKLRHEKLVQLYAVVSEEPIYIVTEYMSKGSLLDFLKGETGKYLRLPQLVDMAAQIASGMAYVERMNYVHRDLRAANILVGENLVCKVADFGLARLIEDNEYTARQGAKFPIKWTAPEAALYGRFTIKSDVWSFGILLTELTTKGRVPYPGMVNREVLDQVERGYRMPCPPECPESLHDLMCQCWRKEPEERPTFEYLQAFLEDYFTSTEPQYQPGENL
UniProt P23246, sequence (P23246 whole entry): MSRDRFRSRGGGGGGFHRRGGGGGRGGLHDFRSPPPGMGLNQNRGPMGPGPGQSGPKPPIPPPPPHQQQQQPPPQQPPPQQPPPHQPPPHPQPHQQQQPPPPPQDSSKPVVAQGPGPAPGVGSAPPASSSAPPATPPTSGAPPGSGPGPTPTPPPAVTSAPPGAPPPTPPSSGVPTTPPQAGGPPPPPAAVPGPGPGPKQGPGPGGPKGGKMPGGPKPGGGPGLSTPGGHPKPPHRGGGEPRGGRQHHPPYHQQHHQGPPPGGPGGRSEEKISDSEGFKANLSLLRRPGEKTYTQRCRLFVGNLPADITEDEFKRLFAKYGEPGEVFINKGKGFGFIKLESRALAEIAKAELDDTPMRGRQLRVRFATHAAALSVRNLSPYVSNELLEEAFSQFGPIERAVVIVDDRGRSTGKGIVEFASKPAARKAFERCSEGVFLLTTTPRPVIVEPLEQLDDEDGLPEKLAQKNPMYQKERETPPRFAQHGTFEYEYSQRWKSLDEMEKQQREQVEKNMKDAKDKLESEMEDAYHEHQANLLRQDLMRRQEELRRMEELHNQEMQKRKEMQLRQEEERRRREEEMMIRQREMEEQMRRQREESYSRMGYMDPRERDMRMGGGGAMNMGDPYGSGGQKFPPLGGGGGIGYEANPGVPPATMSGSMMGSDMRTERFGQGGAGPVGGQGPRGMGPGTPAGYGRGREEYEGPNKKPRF
UniProt P17900, sequence (P17900 whole entry): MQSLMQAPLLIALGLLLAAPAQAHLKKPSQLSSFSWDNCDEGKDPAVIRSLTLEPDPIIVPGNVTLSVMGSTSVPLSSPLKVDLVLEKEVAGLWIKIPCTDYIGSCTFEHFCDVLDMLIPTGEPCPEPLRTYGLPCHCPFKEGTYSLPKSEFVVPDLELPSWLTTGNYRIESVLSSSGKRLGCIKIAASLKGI
UniProt P16949, sequence (P16949 whole entry): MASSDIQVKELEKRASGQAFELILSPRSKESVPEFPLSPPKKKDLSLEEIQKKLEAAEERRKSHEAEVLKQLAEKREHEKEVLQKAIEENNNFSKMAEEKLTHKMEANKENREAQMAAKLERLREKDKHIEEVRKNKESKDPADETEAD
UniProt Q9NXW2, sequence (Q9NXW2 whole entry, one chain of several): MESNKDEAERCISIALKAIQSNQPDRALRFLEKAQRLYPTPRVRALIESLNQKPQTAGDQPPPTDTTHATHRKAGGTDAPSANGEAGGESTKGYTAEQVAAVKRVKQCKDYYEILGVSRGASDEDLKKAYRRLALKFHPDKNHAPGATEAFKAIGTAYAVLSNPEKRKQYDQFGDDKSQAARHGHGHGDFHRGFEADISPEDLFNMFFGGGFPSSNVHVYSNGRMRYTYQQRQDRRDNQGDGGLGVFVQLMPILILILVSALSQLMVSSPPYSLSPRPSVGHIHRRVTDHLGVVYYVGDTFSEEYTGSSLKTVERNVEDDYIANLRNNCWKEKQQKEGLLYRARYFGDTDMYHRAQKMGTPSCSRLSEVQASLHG
UniProt O43167, sequence (O43167 whole entry): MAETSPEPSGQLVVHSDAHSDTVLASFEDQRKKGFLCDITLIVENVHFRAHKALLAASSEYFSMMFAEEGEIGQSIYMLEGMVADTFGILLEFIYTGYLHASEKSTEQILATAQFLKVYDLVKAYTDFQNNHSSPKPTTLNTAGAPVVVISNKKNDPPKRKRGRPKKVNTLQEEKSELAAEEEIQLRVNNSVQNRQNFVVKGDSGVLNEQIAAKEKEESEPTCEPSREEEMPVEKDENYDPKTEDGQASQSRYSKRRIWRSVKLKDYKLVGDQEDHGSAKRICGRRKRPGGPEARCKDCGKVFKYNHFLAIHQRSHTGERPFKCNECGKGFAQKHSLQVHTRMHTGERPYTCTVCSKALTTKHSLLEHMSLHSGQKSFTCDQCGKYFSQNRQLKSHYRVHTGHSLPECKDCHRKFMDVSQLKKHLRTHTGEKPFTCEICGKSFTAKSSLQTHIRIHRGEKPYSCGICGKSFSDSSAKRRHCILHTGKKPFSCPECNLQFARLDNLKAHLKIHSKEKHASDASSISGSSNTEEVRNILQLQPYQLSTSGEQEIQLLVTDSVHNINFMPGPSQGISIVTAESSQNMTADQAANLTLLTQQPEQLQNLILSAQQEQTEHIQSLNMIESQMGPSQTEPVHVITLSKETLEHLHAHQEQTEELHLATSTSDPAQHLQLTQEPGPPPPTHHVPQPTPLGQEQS
UniProt O75531, sequence (O75531 whole entry): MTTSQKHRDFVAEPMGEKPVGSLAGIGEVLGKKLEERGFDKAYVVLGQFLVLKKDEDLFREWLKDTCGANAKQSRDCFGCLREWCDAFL

Target	NP40-soluble protein abundance (concentration: 0.1mM)	NP40-soluble protein abundance (concentration: 0.5mM)	NP40-soluble protein abundance (concentration: 1mM)	NP40-soluble protein abundance (concentration: 2mM)	NP40-soluble protein abundance (concentration: 4mM)	NP40-soluble protein abundance (concentration: 6mM)	NP40-soluble protein abundance (concentration: 8mM)	NP40-soluble protein abundance (concentration: 10mM)
PSMB4 (UniProt P28070)	0.926 ± 0.12	1.01 ± 0.11	0.939 ± 0.11	1.04 ± 0.14	1.05 ± 0.21	1.03 ± 0.22	0.945 ± 0.14	0.976 ± 0.14
ZBTB24 (UniProt O43167)	1.09 ± 0.18	1.09 ± 0.2	1.02 ± 0.21	1.05 ± 0.2	1.06 ± 0.24	0.976 ± 0.11	1 ± 0.053	1.08 ± 0.14
UniProt P49840	0.981 ± 0.028	1.03 ± 0.029	0.913 ± 0.022	0.939 ± 0.02	0.921 ± 0.044	0.925 ± 0.021	0.875 ± 0.051	0.888 ± 0.051
STMN1 (UniProt P16949)	0.911 ± 0.0092	0.899 ± 0.048	0.994 ± 0.014	0.909 ± 0.042	0.85 ± 0.069	0.935 ± 0.1	0.971 ± 0.089	0.995 ± 0.041
UniProt O00567	1.05 ± 0.035	1.03 ± 0.046	1.1 ± 0.087	1.23 ± 0.075	1.55 ± 0.12	1.75 ± 0.12	2.06 ± 0.14	2.48 ± 0.13
GM2A (UniProt P17900)	0.851 ± 0.015	0.931 ± 0.022	0.876 ± 0.013	0.923 ± 0.1	0.853 ± 0.042	0.859 ± 0.013	0.856 ± 0.12	0.927 ± 0.067
ESD (UniProt P10768)	0.959 ± 0.015	0.958 ± 0.032	0.924 ± 0.032	0.876 ± 0.025	0.882 ± 0.034	0.897 ± 0.04	0.875 ± 0.044	0.839 ± 0.059
UniProt O75143|O75143-2|O75143-5	0.993 ± 0.038	0.996 ± 0.042	1.01 ± 0.065	1.02 ± 0.081	0.967 ± 0.024	0.959 ± 0.088	0.937 ± 0.058	0.947 ± 0.041
DNAJC8 (UniProt O75937)	0.838 ± 0.14	0.801 ± 0.056	1.1 ± 0.17	1.09 ± 0.056	1.08 ± 0.14	1.14 ± 0.12	1.05 ± 0.21	1.3 ± 0.25
H7BYN4|Q02241|Q02241-2|Q02241-3 (UniProt Q02241)	1.1 ± 0.048	1.03 ± 0.036	1.0707 ± 0.00082	1.09 ± 0.021	1.114 ± 0.0076	1.13 ± 0.046	1.12 ± 0.084	1.09 ± 0.041
UniProt P00387|P00387-2|P00387-3	1.11 ± 0.13	1.1 ± 0.14	0.945 ± 0.11	0.947 ± 0.15	0.938 ± 0.14	0.925 ± 0.14	0.882 ± 0.1	0.853 ± 0.14
SFPQ (UniProt P23246)	0.998 ± 0.053	0.989 ± 0.086	1.03 ± 0.13	1.23 ± 0.14	1.61 ± 0.22	1.85 ± 0.28	2 ± 0.35	2.04 ± 0.36
I3L3Y9|I3L4X7|Q13227|Q13227-2 (UniProt Q13227)	0.978 ± 0.059	0.878 ± 0.0093	1.01 ± 0.13	1.01 ± 0.072	1.02 ± 0.11	1.06 ± 0.11	1.03 ± 0.13	1.08 ± 0.14
UniProt O60861|O60861-1|O60861-4	1 ± 0.02	1.01 ± 0.071	1.01 ± 0.047	0.94 ± 0.063	0.935 ± 0.035	0.929 ± 0.04	0.978 ± 0.046	0.888 ± 0.06
UniProt O14776|O14776-2	0.97 ± 0.042	0.962 ± 0.056	0.979 ± 0.047	0.953 ± 0.083	0.989 ± 0.079	1.01 ± 0.084	1.05 ± 0.05	1.04 ± 0.071
ARID1A (UniProt O14497)	0.993 ± 0.031	1.06 ± 0.016	1.08 ± 0.055	1.08 ± 0.084	1.1 ± 0.1	1.12 ± 0.12	1.16 ± 0.17	1.13 ± 0.17
RAD21 (UniProt O60216)	0.975 ± 0.037	0.991 ± 0.03	1.06 ± 0.023	1.07 ± 0.044	1.09 ± 0.028	1.07 ± 0.038	1.11 ± 0.062	1.12 ± 0.092
CRKL (UniProt P46109)	0.973 ± 0.029	0.958 ± 0.058	0.967 ± 0.092	0.932 ± 0.073	0.921 ± 0.076	0.906 ± 0.089	0.923 ± 0.093	0.876 ± 0.086
UniProt O95758-2|O95758-6|O95758|O95758-1|O95758-4|O95758-5|O95758-7	1.02 ± 0.074	0.974 ± 0.052	1.02 ± 0.064	1.05 ± 0.11	0.994 ± 0.088	0.972 ± 0.05	0.959 ± 0.058	0.951 ± 0.038
GNL1 (UniProt P36915)	1.05 ± 0.023	1.03 ± 0.019	0.972 ± 0.033	0.95 ± 0.015	0.9647 ± 0.0095	0.944 ± 0.02	0.959 ± 0.045	0.906 ± 0.061
UniProt P48634|P48634-2|P48634-3	1.07 ± 0.034	1.06 ± 0.0091	1.19 ± 0.1	1.27 ± 0.03	1.42 ± 0.062	1.52 ± 0.096	1.7 ± 0.19	1.84 ± 0.28
UniProt O15111	1.03 ± 0.04	1.04 ± 0.07	0.963 ± 0.052	0.964 ± 0.081	0.961 ± 0.06	0.927 ± 0.061	0.891 ± 0.013	0.887 ± 0.024
UniProt O60488|O60488-2|D6RD96	1.02 ± 0.028	1.08 ± 0.053	0.9363 ± 0.0046	0.939 ± 0.066	0.908 ± 0.045	0.905 ± 0.049	0.894 ± 0.039	0.843 ± 0.086
M0R2S1|P62987 (UniProt P62987)	0.88 ± 0.084	0.895 ± 0.11	1.01 ± 0.17	0.915 ± 0.11	0.89 ± 0.089	0.886 ± 0.068	0.867 ± 0.12	0.941 ± 0.11
BANF1 (UniProt O75531)	1.42 ± 0.34	2.98 ± 1.1	5.2 ± 3	5.54 ± 3.3	5.21 ± 3.3	5.08 ± 3	4.35 ± 2	5.71 ± 3.2
J3KPS0|Q9NXW2|Q9NXW2-2 (UniProt Q9NXW2)	1.01 ± 0.065	0.995 ± 0.088	0.984 ± 0.083	0.935 ± 0.064	0.913 ± 0.066	0.918 ± 0.1	0.967 ± 0.082	0.925 ± 0.063
P15531-2|P22392-2|Q32Q12 (UniProt Q32Q12+P22392+P15531)	0.983 ± 0.029	0.946 ± 0.049	0.903 ± 0.045	0.909 ± 0.068	0.9 ± 0.017	0.878 ± 0.04	0.822 ± 0.06	0.839 ± 0.025
UniProt P49588|P49588-2	0.95 ± 0.017	0.981 ± 0.025	0.928 ± 0.032	0.895 ± 0.034	0.876 ± 0.043	0.905 ± 0.041	0.877 ± 0.04	0.848 ± 0.052
UniProt P12931|P12931-2	1.05 ± 0.05	1.05 ± 0.063	0.955 ± 0.018	0.9845 ± 0.0092	0.905 ± 0.063	0.896 ± 0.015	0.894 ± 0.052	0.837 ± 0.074
